# Measurements from PubChem BioAssay (Tox21).
# Several values for one entry are separate records, joined by “and”; a condition that tells them apart may be missing. Equal values may be shown once. Results filed as inconclusive are left out. A call without a number means that no potency is given here. A structure can be active in one record and inactive in another. Activity calls are given as the source filed them. Unless noted, the call rests on the fitted dose curve.
# Legend:
# [1] = target: Gonadotropin-releasing hormone receptor (Homo sapiens) (UniProt P30968); test: Human gonadotropin-releasing hormone receptor (GnRHR) small molecule agonists, calcium flux assay in GnRHR-HEK293 cells (AID 1920063); further: nearly all actives have a fitted effect of over 35% in size
# Sequence of Gonadotropin-releasing hormone receptor (Homo sapiens) (P30968 whole entry, looked up): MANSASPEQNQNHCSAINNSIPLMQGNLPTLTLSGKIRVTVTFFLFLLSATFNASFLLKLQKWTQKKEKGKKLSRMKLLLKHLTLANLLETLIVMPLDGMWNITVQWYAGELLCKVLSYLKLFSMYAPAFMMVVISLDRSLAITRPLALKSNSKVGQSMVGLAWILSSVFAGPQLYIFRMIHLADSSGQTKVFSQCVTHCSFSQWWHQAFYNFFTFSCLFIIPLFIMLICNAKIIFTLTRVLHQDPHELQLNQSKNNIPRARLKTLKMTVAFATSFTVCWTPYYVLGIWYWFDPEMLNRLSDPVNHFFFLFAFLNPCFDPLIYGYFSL
# Procedure, shortened: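 Intracellular calcium rise is the read-out: engineered human GnRHR HEK293 cells, dye-loaded, are exposed to DMSO-dissolved compounds and fluorescence at Ex/Em 480/540 is tracked for 3 min.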
# [2] = target: KiSS-1 receptor (Homo sapiens) (UniProt Q969F8); test: Human kisspeptin (KISS1R) small molecule agonists, calcium flux assay in KISS1R-HEK293 cells (AID 1920064; active means well fitted activation curve with a large enough effect in the repeat runs)
# Sequence of KiSS-1 receptor (Homo sapiens) (Q969F8 whole entry, looked up): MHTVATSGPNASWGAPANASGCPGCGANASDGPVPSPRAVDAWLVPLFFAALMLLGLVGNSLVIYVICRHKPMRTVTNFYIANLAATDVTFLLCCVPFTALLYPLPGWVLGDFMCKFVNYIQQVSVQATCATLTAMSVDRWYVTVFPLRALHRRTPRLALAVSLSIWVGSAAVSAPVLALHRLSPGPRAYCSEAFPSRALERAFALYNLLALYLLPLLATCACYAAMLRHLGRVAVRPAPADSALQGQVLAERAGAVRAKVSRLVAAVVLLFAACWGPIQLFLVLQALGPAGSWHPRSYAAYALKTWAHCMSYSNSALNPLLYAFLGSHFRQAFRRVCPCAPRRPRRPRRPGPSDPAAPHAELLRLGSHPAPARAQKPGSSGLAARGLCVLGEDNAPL
# Procedure, shortened: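 Concentration-response testing used 15 concentrations in triplicate on human KISS1R-expressing HEK293 cells. Calcium-dependent fluorescence (Ex/Em 480/540) was followed kinetically for 3 min after compound transfer.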
# [3] = G protein-coupled receptor (GPCR) small molecule agonists, calcium flux assay: HEK293 wild type cell line counter screen (AID 1920065)
# Procedure, shortened: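 Fluorescence intensity signals activation. After overnight (18 h) culture and a 1 h calcium dye load at 37 C, compounds are added by pin tool and the plate read at 480/540 nm for 3 min in 1 s steps.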
# [4] = cAMP Responsive Elements (CRE) small molecule agonists, cell-based qHTS assay (AID 1963590)
# Procedure, shortened: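 Compound exposure lasted 3 h at 37 C/5% CO2 in CRE-bla HEK 293T cells grown in assay medium with 10% dialyzed FBS and 25 mM HEPES. Reporter signal came from LiveBLAzer B/G FRET substrate, 2 h, room temperature.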
# [5] = cAMP Responsive Elements (CRE) small molecule antagonists, cell-based qHTS assay (AID 1963591; active means well fitted inhibition curve with a large enough effect in the signal ratio in the repeat runs, not every such curve was filed as active; the % refers to the signal ratio)
# Procedure, shortened: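 Stimulation used NKH477 at a final 0.25 uM for 3 h in compound-treated CRE-bla HEK293T cells, seeded 18 h beforehand. Reporter activity was measured with LiveBLAzer B/G FRET substrate after 2 h at room temperature.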
# [6] = target: Beta-2 adrenergic receptor (Homo sapiens) (UniProt P07550); test: Adrenergic beta2 receptor (ADRB2) small molecule antagonists, cell-based qHTS assay (AID 1963592); further: nearly all actives have a fitted effect of over 50% in size; further: potency means the concentration at half of the fitted maximal effect
# Sequence of Beta-2 adrenergic receptor (Homo sapiens) (P07550 whole entry, looked up): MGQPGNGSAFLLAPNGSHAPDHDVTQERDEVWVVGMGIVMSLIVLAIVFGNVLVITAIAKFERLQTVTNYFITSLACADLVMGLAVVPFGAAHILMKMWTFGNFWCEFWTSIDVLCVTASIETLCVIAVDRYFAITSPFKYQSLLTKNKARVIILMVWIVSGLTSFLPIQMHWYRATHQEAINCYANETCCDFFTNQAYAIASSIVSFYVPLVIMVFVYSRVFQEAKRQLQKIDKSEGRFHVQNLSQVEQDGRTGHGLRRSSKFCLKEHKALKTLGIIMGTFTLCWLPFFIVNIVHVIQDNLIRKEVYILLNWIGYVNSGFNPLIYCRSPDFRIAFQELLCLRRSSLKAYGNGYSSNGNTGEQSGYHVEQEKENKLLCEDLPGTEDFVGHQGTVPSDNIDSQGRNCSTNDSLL
# Procedure, shortened: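 Assay format: CHO-ADRB2 cells, 18-20hr seeding at 37C/5% CO2, then compound plus 1nM isoproterenol agonist mix for 0.5hr RT. Homogeneous time-resolved fluorescence cAMP detection after 1hr, expressed as 665/615 nm ratio.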
# [7] = target: D(2) dopamine receptor (Homo sapiens) (UniProt P14416); test: Dopamine D2 receptor (DRD2) small molecule antagonists, cell-based qHTS assay (AID 1963595; active means well fitted inhibition curve with a large enough effect in the signal ratio in the repeat runs, with a control signal flat; the % refers to the signal ratio)
# Sequence of D(2) dopamine receptor (Homo sapiens) (P14416 whole entry, looked up): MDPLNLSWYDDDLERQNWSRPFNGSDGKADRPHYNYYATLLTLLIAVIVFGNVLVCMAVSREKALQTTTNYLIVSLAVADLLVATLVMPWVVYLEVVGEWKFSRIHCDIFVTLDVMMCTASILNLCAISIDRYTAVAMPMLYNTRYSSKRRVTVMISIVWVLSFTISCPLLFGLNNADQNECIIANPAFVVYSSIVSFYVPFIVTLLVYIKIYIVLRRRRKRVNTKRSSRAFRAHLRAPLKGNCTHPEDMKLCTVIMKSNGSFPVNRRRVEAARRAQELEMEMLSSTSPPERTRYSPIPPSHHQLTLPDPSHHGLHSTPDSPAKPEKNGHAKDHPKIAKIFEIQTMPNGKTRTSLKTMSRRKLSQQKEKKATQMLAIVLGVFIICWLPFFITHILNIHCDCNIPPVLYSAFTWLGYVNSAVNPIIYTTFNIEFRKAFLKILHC
# Procedure, shortened: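 Stable D2 receptor HEK293 line, 24 h after seeding. Compound preincubated 10 min, then quinpirole (12 nM) with forskolin analogue NKH477 (200 nM), 30 min, room temperature. Detection by time-resolved FRET of cAMP.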
# [8] = Nuclear factor erythroid 2-related factor 2/antioxidant responsive element (Nrf2/ARE) small molecule agonists: luciferase reporter gene qHTS assay in human keratinocytes (AID 1919969); further: nearly all actives have a fitted effect of over 35% in size; further: potency means the concentration at half of the fitted maximal effect
# [9] = p53 small molecule agonists, cell-based qHTS assay with human liver microsomes (AID 1963577);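 further: p53 response element beta-lactamase reporter cells with liver microsomes plus NADPH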
# Procedure, shortened: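 HLM-supplemented p53RE-bla reporter assay: 16 h compound exposure at 37 C, microsomes and NADPH each 0.5 mg/mL final, read by fluorescence intensity.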
# [10] = p53 small molecule agonists, cell-based qHTS assay with human liver microsomes: qHTS cell viability counter screen (AID 1963579); further: nearly all actives have a fitted effect of over 45% in size; further: potency means the concentration at half of the fitted maximal effect
# Procedure, shortened: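 Viability of p53RE-bla cells is measured as CellTiter-Glo luminescence following a 16 h, 37 C incubation with compound, liver microsomes from human donors and NADPH.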
# [11] = p53 small molecule agonists, cell-based qHTS assay with rat liver microsomes: qHTS cell viability counter screen (AID 1963580); further: nearly all actives have a fitted effect of over 45% in size; further: potency means the concentration at half of the fitted maximal effect
# Procedure, shortened: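 Cytotoxicity counter screen: intracellular ATP read by CellTiter-Glo luminescence in the p53 reporter wells. HCT-116 p53RE-bla cells were treated for 16 h at 37 C alongside rat liver microsomes and NADPH, each 0.5 mg/mL final.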
# [12] = p53 small molecule agonists, cell-based qHTS assay (AID 1963582; active means well fitted activation curve with a large enough effect in the signal ratio in the repeat runs, not every such curve was filed as active; the % refers to the signal ratio)
# Procedure, shortened: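 After plating, p53RE-bla cells sat 5 h in the incubator; compounds or DMSO vehicle were pinned in; a 16 h incubation at 37 C followed; FRET substrate was added and, 2 h later at RT, fluorescence was measured.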
# [13] = target: 5-hydroxytryptamine receptor 2A (Homo sapiens) (UniProt P28223); test: 5-hydroxytryptamine receptor 2A (HTR2A) small molecule antagonists, cell-based qHTS assay (AID 1963586); further: nearly all actives have a fitted effect of over 45% in size
# Sequence of 5-hydroxytryptamine receptor 2A (Homo sapiens) (P28223 whole entry, looked up): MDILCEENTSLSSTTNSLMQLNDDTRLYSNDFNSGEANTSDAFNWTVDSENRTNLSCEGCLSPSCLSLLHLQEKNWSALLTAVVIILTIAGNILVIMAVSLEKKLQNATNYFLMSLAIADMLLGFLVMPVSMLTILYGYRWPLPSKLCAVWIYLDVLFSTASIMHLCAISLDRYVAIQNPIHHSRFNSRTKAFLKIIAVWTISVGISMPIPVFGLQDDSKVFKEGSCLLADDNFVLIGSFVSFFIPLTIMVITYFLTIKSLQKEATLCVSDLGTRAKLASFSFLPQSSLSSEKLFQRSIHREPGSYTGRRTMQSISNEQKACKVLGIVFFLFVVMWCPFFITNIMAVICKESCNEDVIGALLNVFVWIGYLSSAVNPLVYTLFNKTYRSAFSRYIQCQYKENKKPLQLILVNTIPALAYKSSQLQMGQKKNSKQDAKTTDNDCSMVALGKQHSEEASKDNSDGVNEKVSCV
# Procedure, shortened: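 CHO cells stably expressing human HTR2A were plated for 18 h at 37 C, then loaded with calcium dye for 1 h. Compounds were preincubated 5 min at room temperature before DOI (4 nM solution) was added. Kinetic fluorescence was read for 3 min.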
# [14] = target: 5-hydroxytryptamine receptor 2A (Homo sapiens) (UniProt P28223); test: 5-hydroxytryptamine receptor 2A (HTR2A) small molecule agonists, cell-based qHTS assay (AID 1963587); further: nearly all actives have a fitted effect of over 30% in size; further: potency means the concentration at half of the fitted maximal effect
# Procedure, shortened: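 Kinetic calcium-flux fluorescence (2 min, 1 sec intervals) after compound addition in agonist mode. HTR2A-CHO cells were cultured 18 h, then dye-loaded 1 h at 37 C.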
# [15] = target: Muscarinic acetylcholine receptor M1 (Homo sapiens) (UniProt P11229); test: Cholinergic receptor muscarinic 1 (CHRM1) small molecule antagonists, cell-based qHTS assay (AID 1963588); further: nearly all actives have a fitted effect of over 40% in size; further: potency means the concentration at half of the fitted maximal effect
# Sequence of Muscarinic acetylcholine receptor M1 (Homo sapiens) (P11229 whole entry, looked up): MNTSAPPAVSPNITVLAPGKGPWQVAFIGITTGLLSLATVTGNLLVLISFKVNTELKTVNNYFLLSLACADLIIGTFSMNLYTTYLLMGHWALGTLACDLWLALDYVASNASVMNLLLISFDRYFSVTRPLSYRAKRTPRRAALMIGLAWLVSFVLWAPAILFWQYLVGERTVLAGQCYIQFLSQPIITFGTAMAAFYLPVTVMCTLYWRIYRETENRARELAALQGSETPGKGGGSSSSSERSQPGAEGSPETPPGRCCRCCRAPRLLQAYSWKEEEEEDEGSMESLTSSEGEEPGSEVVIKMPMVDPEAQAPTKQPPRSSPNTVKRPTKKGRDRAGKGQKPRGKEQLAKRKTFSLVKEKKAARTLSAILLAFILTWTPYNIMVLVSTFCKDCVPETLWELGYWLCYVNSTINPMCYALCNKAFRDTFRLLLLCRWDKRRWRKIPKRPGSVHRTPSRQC
# Procedure, shortened: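 Compounds were tested at 15 concentrations in three independent runs. Dye-loaded CHRM1-CHO cells were exposed 5 min at room temperature before stimulation by acetylcholine added at 50nM. Intracellular calcium was read kinetically on FDSS for 3 min.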
# [16] = target: Muscarinic acetylcholine receptor M1 (Homo sapiens) (UniProt P11229); test: Cholinergic receptor muscarinic 1 (CHRM1) small molecule agonists, cell-based qHTS assay (AID 1963589); further: nearly all actives have a fitted effect of over 35% in size; further: potency means the concentration at half of the fitted maximal effect
# Procedure, shortened: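 Fluorescent calcium dye reports M1 activation in stably transfected CHO cells. Compounds, 15 concentrations, added after 1 h dye loading at 37 C; kinetic reading at 1 sec intervals.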
# [17] = target: Beta-2 adrenergic receptor (Homo sapiens) (UniProt P07550); test: Adrenergic beta2 receptor (ADRB2) small molecule agonists, cell-based qHTS assay (AID 1963593);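 further: CHO cells stably overexpressing human ADRB2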
# Procedure, shortened: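 CHO cells stably over-expressing ADRB2 were plated overnight at 37C, then dosed with compounds plus a stimulation mix containing 100uM IBMX and 25uM Ro-20-1724 for 0.5hr at room temperature. cAMP was measured by HTRF competition, 1hr.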
# [18] = target: D(2) dopamine receptor (Homo sapiens) (UniProt P14416); test: Dopamine D2 receptor (DRD2) small molecule agonists, cell-based qHTS assay (AID 1963594); further: nearly all actives have a fitted effect of over 35% in size
# Procedure, shortened: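 cAMP accumulation in DRD2-HEK293 cells measured by HTRF after 1 h detection; compounds added 10 min before NKH477 (200nM […]) forskolin-analogue stimulation, 30 min at room temperature, with Ro20-1724 present at 0.1 mM final.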
# [19] = p53 small molecule agonists, cell-based qHTS assay with rat liver microsomes (AID 1963578)
# Procedure, shortened: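 Quantitative HTS of the Tox21 10K library: p53RE-bla cells, rat liver microsomes plus NADPH at 0.5 mg/mL final each, 16 h at 37 C, beta-lactamase fluorescence detection.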
# [20] = p53 small molecule agonists, cell-based qHTS assay: qHTS cell viability counter screen (AID 1963581); further: nearly all actives have a fitted effect of over 45% in size
# Procedure, shortened: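 Luminescence from CellTiter-Glo, reflecting ATP content, serves as the cytotoxicity measure; it is taken after the 2 h reporter substrate step in HCT-116 p53RE-bla cells dosed for 16 h at 37 C.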
Compound,Potency [1],Potency [2],Potency [3],Potency [4],Potency [5],Potency [6],Potency [7],Potency [8],Potency [9],Potency [10],Potency [11],Potency [12],Potency [13],Potency [14],Potency [15],Potency [16],Potency [17],Potency [18],Potency [19],Potency [20]
O=C(O)c1ccccc1O,inactive,inactive,inactive,inactive,inactive,inactive,inactive,,,,,,,,,,,,,
CN(C)C(=O)C(c1ccccc1)c1ccccc1,inactive,inactive,,inactive,inactive,inactive,,inactive,inactive,inactive,inactive,inactive,inactive,inactive,inactive,inactive,inactive,inactive,,
Cc1cc(-c2cc(C)c(N)c(C)c2)cc(C)c1N,inactive,inactive,inactive,inactive,inactive,,inactive,inactive,inactive,inactive,inactive,inactive,,inactive,2.11 µM (active) and inactive,inactive,,inactive,inactive,inactive
CC(NC(C)(C)C)C(=O)c1cccc(Cl)c1 (configuration not stated),inactive,inactive,inactive,inactive,inactive,inactive,,,inactive,inactive,inactive,,,,,,,,inactive,inactive
NC1(c2ccccc2)CCCCC1,inactive,,inactive,inactive,inactive,inactive,inactive,inactive,inactive,inactive,inactive,inactive,inactive,inactive,,inactive,inactive,inactive,inactive,inactive
Oc1ccc(Cl)cc1Cc1ccccc1,,inactive,inactive,inactive,inactive,61.9 µM (active) and inactive,,,inactive,inactive and 41.3 µM (active),45.7 µM (active) and inactive,inactive,inactive,44.2 µM (active) and inactive,inactive,inactive,inactive,inactive,inactive,inactive
OCC(O)CO,,,,,,,,inactive,,inactive,inactive,inactive,,,,,,,inactive,inactive
CC(C)c1ccc(NC(=O)N(C)C)cc1,inactive,inactive,inactive,inactive,inactive,inactive,inactive,inactive,inactive,inactive,inactive,inactive,inactive,inactive,inactive,inactive,,inactive,inactive,inactive
O=C1c2ccccc2C(=O)N1SC(Cl)(Cl)Cl,,inactive,inactive,inactive,,inactive,inactive,15.1 µM (active) and 7.7 µM (active),inactive,inactive,,,,54.2 µM (active) and 43.6 µM (active),,49 µM (active),,inactive,inactive,inactive
CCNc1nc(NCC)nc(SC)n1,inactive,inactive,inactive,inactive,inactive,inactive,inactive,inactive,inactive,inactive,inactive,inactive,inactive,inactive,,inactive,inactive,inactive,inactive,inactive
CCNc1nc(Cl)nc(NC(C)C)n1,inactive,inactive,inactive,inactive,inactive,inactive,inactive,inactive,inactive,inactive,inactive,,inactive,inactive,inactive,inactive,inactive,,inactive,inactive
O=C(O)C(Cl)Br (configuration not stated),inactive,,inactive,,inactive,inactive,inactive,inactive,inactive,inactive,inactive,inactive,,,inactive,inactive,,inactive,inactive,inactive
CCC(=O)C(CC(C)N(C)C)(c1ccccc1)c1ccccc1 (configuration not stated),inactive,inactive,inactive,,,inactive,inactive,inactive,inactive,inactive,inactive,inactive,inactive,inactive,inactive and 10.1 µM (active),,,inactive,inactive,inactive
